For 36 compounds, Potency and outcome results are on record in PubChem BioAssay (NCATS).

Results filed as inconclusive are left out. A call without a number means that no potency is given here. The source made the active and inactive calls. Unless noted, calls come from the whole dose curve; as a rule, active = well fitted inhibition curve with a large enough effect; inconclusive = small, poorly fitted or top-dose-only effect; inactive = no such curve, though single readings can be large or run the other way.

The first experiment in a line: Primary qHTS for Vero E6 cytotoxicity: counterscreen for inhibitors of SARS-S pseudo-typed particle cell entry (AID 1479150; calls by dose curve; note: potency is the fitted concentration of half-maximal effect). The conditions noted are these: cell viability; series mostly up to 57.1 µM.
Regarding `Nc1ccccc1C(=O)OCC(O)CO` (stereo not given), the Potency result was “inactive”.

`CCOC(=O)C1(c2ccccc2)CCN(CCc2ccc(N)cc2)CC1`: the Potency entry was “inactive”.

As for `CCC(=O)C(CCN(C)C)(c1ccccc1)c1ccccc1`, the Potency result was “inactive”.

As for `COc1ccc(CN2CCNCC2)c(OC)c1OC`, the Potency entry was “inactive”.

Turning to `CC1COC2(c3ccccc3Cl)c3cc(Cl)ccc3NC(=O)CN12` (stereo not given), the Potency result is “inactive”.

Turning to `C=CC[C@]1(O)CC[C@H]2[C@@H]3CCC4=CC(=O)CCC4=C3C=C[C@@]21C`, the Potency entry was “inactive”.

Consider `O=C(N[C@H]1N=C(c2ccccc2F)c2cccc3c2N(CC3)C1=O)c1cc2ccccc2[nH]1`, for which the Potency entry was “inactive”.

For `CN(C)C(=S)SSC(=S)N(C)C`, the Potency was 891 nM (active).

In the case of `COP(=S)(OC)Oc1ccc(S(N)(=O)=O)cc1`, the Potency result was “inactive”.

In the case of `Cc1nnc2n1-c1sc(CCC(=O)N3CCOCC3)cc1C(c1ccccc1Cl)=NC2`, the Potency result was “inactive”.

As to `CC(Cc1ccccc1)NCCCCl` (stereo not given), the Potency result is “inactive”.

`CCOC(=O)c1ncn2c1CN(C)C(=O)c1c(I)cccc1-2`: the Potency entry was “inactive”.

Consider `CCCC[N+]1(C)[C@@H]2CC(OC(=O)[C@H](CO)c3ccccc3)C[C@H]1[C@@H]1O[C@@H]12` (stereo not given in full), for which the Potency result was “inactive”.

On to `O=C(CCCN1CCC(n2c(=O)[nH]c3ccccc32)CC1)c1ccc(F)cc1`, for which the Potency entry is “inactive”.

Regarding `C=CCN1CC[C@]23CCCC[C@H]2[C@H]1Cc1ccc(O)cc13`, the Potency entry was “inactive”.

On to `Cc1c(Cl)c(=O)oc2cc(OP(=O)(OCCCl)OCCCl)ccc12`, for which the Potency result is “inactive”.

The next experiment is described as follows: Primary qHTS for inhibitors of La Crosse Virus (LACV) - induced cell death in SH-SY5Y cells (AID 1508616).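 Note: top concentration of the series differs between compounds; higher means more rescue of cells from virus-induced death.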 The conditions noted are these: SH-SY5Y LACV cytopathicity rescue, ATP luminescence, 6 d; series mostly up to 4.29 µM. An outline of the steps: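 Protection against LACV-induced cell death is scored in SH-SY5Y cells exposed to compounds and virus (0.01 MOI) for 6 days. Data normalized to virus-infected DMSO wells and virus-free DMSO wells.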
(qHTS replaces the single test concentration by a dilution series.)
Consider `CCOC(=O)NC(O)C(Cl)(Cl)Cl` (stereo not given), for which the compound was called inactive.

Consider `Nc1ccccc1C(=O)OCC(O)CO` (stereo not given), for which the result was inactive.

Regarding `CCOC(=O)C1(c2ccccc2)CCN(CCc2ccc(N)cc2)CC1`, the call was inactive.

On to `C[C@]12CC[C@H]3[C@@H](CCC4=CC(=O)CC[C@@]43C)[C@@H]1CC[C@@H]2C(=O)O`, for which the call was inactive.

As for `CCC(=O)C(CCN(C)C)(c1ccccc1)c1ccccc1`, the outcome was inactive.

Regarding `COc1cc(C[C@@H](C)N)c(OC)cc1Br`, the call was inactive.

As for `OC(c1ccccc1)(c1ccccc1)C1CCNCC1`, the compound was classed as inactive.

For `Sc1ccccc1Cl`, the result was inactive.

As to `COc1ccc(CN2CCNCC2)c(OC)c1OC`, the result was inactive.

In the case of `CC1COC2(c3ccccc3Cl)c3cc(Cl)ccc3NC(=O)CN12` (stereo not given), the compound was called inactive.

Consider `Nc1ccc(N)cc1`, for which the outcome was inactive.

Regarding `COc1cc(CC(C)N)c(OC)cc1Br` (stereo not given), the compound was called inactive.

In the case of `C[C@H]1CNCCc2ccc(Cl)cc21`, the call was inactive.

For `C[C@H]1C(=O)O[C@@H]2CCN3CC=C(COC(=O)[C@](C)(O)[C@]1(C)O)[C@H]23`, the compound was classed as inactive.

Consider `C=CC[C@]1(O)CC[C@H]2[C@@H]3CCC4=CC(=O)CCC4=C3C=C[C@@]21C`, for which the compound was called inactive.

`CC(Cc1ccc2c(c1)OCO2)NO` (stereo not given): the result was inactive.

Turning to `O=C(N[C@H]1N=C(c2ccccc2F)c2cccc3c2N(CC3)C1=O)c1cc2ccccc2[nH]1`, the compound was classed as inactive.

For `CN1C(=O)CN=C(c2ccccc2)c2cc([N+](=O)[O-])ccc21`, the call was inactive.

Turning to `O=c1[nH]c2cc(Cl)ccc2n1C1CCNCC1`, the call was inactive.

For `CN1C(=O)CN=C(c2ccccc2)c2cc(Cl)ccc21`, the compound was called inactive.

Consider `C[N+]1(CCC(C(N)=O)(c2ccccc2)c2ccccc2)CCCCC1`, for which the call was inactive.

As for `COP(=S)(OC)Oc1ccc(S(N)(=O)=O)cc1`, the call was inactive.

For `Cc1nnc2n1-c1sc(CCC(=O)N3CCOCC3)cc1C(c1ccccc1Cl)=NC2`, the outcome was inactive.

Consider `ClCc1cccc(Cl)c1`, for which the compound was called inactive.

For `CCNc1nc(Cl)nc(NCC)n1`, the call was inactive.

On to `CCc1cc(OC)c(C[C@H](C)N)cc1OC`, for which the call was inactive.

As for `COP(=S)(OC)Oc1ccc(Sc2ccc(OP(=S)(OC)OC)cc2)cc1`, the compound was called inactive.

As for `NC1(c2ccccc2)CCCCC1`, the compound was classed as inactive.

On to `CC(Cc1ccccc1)NCCCCl` (stereo not given), for which the compound was called inactive.

Regarding `CCOC(=O)c1ncn2c1CN(C)C(=O)c1c(I)cccc1-2`, the compound was classed as inactive.

Consider `CCCC[N+]1(C)[C@@H]2CC(OC(=O)[C@H](CO)c3ccccc3)C[C@H]1[C@@H]1O[C@@H]12` (stereo not given in full), for which the compound was called inactive.

On to `O=C(CCCN1CCC(n2c(=O)[nH]c3ccccc32)CC1)c1ccc(F)cc1`, for which the compound was called inactive.

Take `C=CCN1CC[C@]23CCCC[C@H]2[C@H]1Cc1ccc(O)cc13`: the compound was called inactive.

In the case of `CN(C)CCc1c[nH]c2cccc(O)c12`, the call was inactive.
